RORg inh: inhibitors of mouse ROR gamma transcriptional activity; P51450; Drosophila S2 Gal4-RORgamma UAS-luciferase reporter, 20 h; Potency, µM (doses to about 53.6 µM), inactives show at the top dose activity change, negative = inhibition, hits mostly inhibitors; actives 5.4% (n = 310,000); AID 2551; further: potency means the concentration at half of the fitted maximal effect; on the % scale 0 is the no-effect control and ±100 the full control effect; nearly all actives have a fitted effect of over 60% in size
Target sequence (P51450 whole entry, looked up, the tested form may be a part): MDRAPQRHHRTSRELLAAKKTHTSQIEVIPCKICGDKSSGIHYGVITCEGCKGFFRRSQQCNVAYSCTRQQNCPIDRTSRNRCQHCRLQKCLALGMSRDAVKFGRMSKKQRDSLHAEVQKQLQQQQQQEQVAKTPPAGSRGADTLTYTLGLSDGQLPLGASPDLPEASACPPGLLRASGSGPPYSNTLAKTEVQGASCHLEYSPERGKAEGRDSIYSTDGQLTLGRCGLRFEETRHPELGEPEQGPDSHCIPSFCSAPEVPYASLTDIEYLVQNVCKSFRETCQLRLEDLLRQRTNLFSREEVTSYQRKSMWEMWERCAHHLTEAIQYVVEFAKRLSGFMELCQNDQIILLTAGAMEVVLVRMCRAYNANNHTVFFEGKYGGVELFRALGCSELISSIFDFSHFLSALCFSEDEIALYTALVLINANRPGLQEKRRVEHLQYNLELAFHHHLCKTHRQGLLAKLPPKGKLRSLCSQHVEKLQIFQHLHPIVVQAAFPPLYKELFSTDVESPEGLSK
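Stable Schneider cell line, Gal4 DNA-binding domain fused to ROR gamma, UAS-luciferase. Cmpd 1 hr RT → CuSO4 700 uM final → 20 hr RT → luciferase reagent 10 min → luminescence.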
BRCA1 expr up: BRCA1 expression activation. MCF7-BRCA1-FFLuc reporter, luminescence, 48 h; response scale: scaled: vehicle 0%, 10 µM genistein 100%. Potency, µM (series often up to 46.1 µM), without a hit: top-dose activation, hits mostly activators. actives 1.1% (n = 380,000); further: potency means the concentration at half of the fitted maximal effect; nearly all actives have a fitted effect of over 80% in size
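Cells: MCF7-BRCA1-FFLuc, 2000/well. Exposure: 48 h, 37 °C, 5% CO2. Read: luminescence, 15 min post-substrate. Controls: genistein 10 microM (maximal activation), DMSO (neutral).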
Giardia kill: Giardia lamblia killing; activity change, % at 7.66 µM, hits read low; actives 0.15% (n = 340,000); AID 540267; Giardia lamblia trophozoite viability; in the data active means activity change below about -80%; inconclusive means between about -30% and that limit;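 further: parasites exposed to compound for two days anaerobically before the ATP read; on the % scale 0 is the no-effect control and ±100 the full control effect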
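Luminescence from cellular ATP indicates surviving trophozoites (100 cells/well) following 48 hrs anaerobic compound treatment at 37 deg C; signal develops 15-30 min at room temperature.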
ELG1 repair inh: blocks ELG1-dependent DNA repair in HEK293T cells | AID 504467 | HEK293T ELG1-luciferase reporter, luminescence, 16 h; DNA damage induced by 5-fluorouridine | Potency, µM (doses to about 46.1 µM), without a hit: top-dose activity change, negative = inhibition, actives largely listed as inhibitors | actives 2.3% (n = 330,000); further: potency means the concentration at half of the fitted maximal effect; on the % scale 0 is the no-effect control and ±100 the full control effect; nearly all actives have a fitted effect of over 55% in size
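DMSO vehicle served as the neutral condition. Each well held 2,000 cells given 5-fluorouridine plus compound; after 16 hr at 37 °C/5% CO2, ONE-Glo was added and luciferase measured 30 min later.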
p53 reactivation: mutant p53 re-activation in reporter cells; H1299 p53-A138V BP100-luciferase reporter, luminescence, 24 h; Potency, µM (highest dose often 92.2 µM), for inactives: at the highest dose activity change, positive = activation, actives largely listed as activators; actives 0.063% (n = 320,000); AID 504706; further: potency means the concentration at half of the fitted maximal effect; % of control where 0% means no effect; nearly all actives have a fitted effect of over 45% in size
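H1299 (p53-null), stable ts p53-A138V + BP100-Luc; 1000 cells/well, Opti-MEM/10% FBS; cpd 4 pt, 1:5; 24 h, 37 deg C, 5% CO2; detection reagent 10 min RT; luminescence.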
VP16 counter: inhibits Gal4-VP16 luciferase reporter, ROR gamma counter-screen; Drosophila S2 Gal4-VP16 UAS-luciferase, luminescence, 20 h; Potency, µM (series often up to 53.6 µM), without a hit: at the highest dose activity, negative = inhibition, actives largely listed as inhibitors; actives 3.5% (n = 310,000); AID 2546;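 further: Gal4-VP16 expression switched on by copper sulfate through the metallothionein promoter; potency means the concentration at half of the fitted maximal effect; on the % scale 0 is the no-effect control and ±100 the full control effect; nearly all actives have a fitted effect of over 50% in size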
* hit, by the source's call; ? = inconclusive; . = no result given; [ ] = dose if it differs, or a comment. Compounds with a hit are over-represented: about 7.6% of the library has one in this group of screens. Unless noted, the call rests on the fitted dose curve; in most records, active means well fitted curve in the direction sought with a large enough effect; inconclusive means small, poorly fitted or top-dose-only effect, or another doubt; inactive means no such curve, though single readings can be large; an effect the other way counts as inactive or inconclusive.

SMILES	RORg inh	BRCA1 expr up	Giardia kill	ELG1 repair inh	p53 reactivation	VP16 counter
CCOC(=O)c1c(C)n(C)c2ccc(OCC(O)Cn3nc(C)c(Br)c3C)cc12 (configuration not stated)	4%	-46%	8	21µM*	4%	-6%
COCCNC(=S)NCCc1ccc(Cl)cc1Cl	6.3µM*	-7%	11	-7%	2%	-26%
COc1ccc(/C=C2\C(=O)NC(=S)N2C(=O)c2ccc(F)cc2)cc1	8.9µM*	9%	9	6%	?	11µM*
CCCCn1c(N)c(N(C(=O)CSc2nnnn2-c2ccccc2)C2CCCC2)c(=O)[nH]c1=O	.	4%	3	?	3%	.
O=C(CN1C(=O)c2ccccc2C1=O)Nc1sc2c(c1C(=O)NCC1CCCO1)CCC2 (configuration not stated)	14%	-2%	-3	16%	-9%	-12%
O=C(O)CCCNS(=O)(=O)c1ccc(Br)s1	-4%	-3%	-2	-9%	-3%	-9%
Cc1ccc(-c2cccc(NC(=O)C3C(C(=O)O)[C@@H]4C=C[C@H]3C4)c2)o1 (some centres not stated)	35%	-4%	-6	8%	14%	-1%
CSc1nnc(C)c(=O)n1COC(=O)c1ccc([N+](=O)[O-])cc1	-5%	-16%	0	-2%	-1%	7%
Cc1cc(O)ccc1Nc1cc(-c2cccc(N(C)C)c2)ncn1	.	5.6µM*	.	.	.	.
COc1ccc(N=C/C=C2\C=C(c3ccccc3)OC(C)(C)O2)cc1	-1%	-4%	17	?	13%	0%
COCC(=O)Nc1nc2n(n1)C(c1ccc(Cl)cc1)CC(c1ccc(OC)cc1)N2 (configuration not stated)	-18%	-11%	6	-24%	-4%	2%
O=C(Nc1ccc(N2CCOCC2)c(Cl)c1)c1ccc([N+](=O)[O-])o1	-91%	-87%	-89*	-5%	-7%	?
CC(Oc1ccccc1)C(=O)N1CCC2(CC1)CC(=O)c1ccccc1O2 (configuration not stated)	.	-26%	-2	?	4%	.
N#Cc1c(N)nc2c(c1-c1cccnc1)CCCCC2	25%	4%	0	13µM*	-6%	-5%
COc1ccc(S(=O)(=O)N2CC(=O)Nc3ccccc32)cc1F	-18%	7%	-3	-7%	-26%	2%
C=CCN1C(=O)/C(=C/c2ccc(OCC(=O)O)cc2)S/C1=N/c1nccs1	6%	13%	12	6%	-12%	-1%
O=C(N/N=C1\CCCCc2ccccc21)c1ccccn1	-16%	13µM*	-9	?	14%	22%
C/C(=N\Nc1ccc(Cl)c(C(=O)O)c1)c1cccs1	1%	13µM*	-21	?	8%	9%
Cn1c(=O)n(C/C=C/c2ccccc2)c(=O)c2c1nc1n2CCCN1Cc1ccccc1	5%	-60%	4	21µM*	-1%	-9%
C=CCN=c1scc(-c2ccco2)n1/N=C/c1ccc(O)c(O)c1O	3.2µM*	64%	6	?	17%	10µM*
COc1cccc(/C=C/c2ccc3cccc(O)c3n2)c1OC	2.8µM*	21%	-13	?	?	5.6µM*
N#Cc1ccc(C(=O)Nc2nnc(-c3ccco3)o2)cc1	1µM*	-19%	-5	16µM*	14%	3.2µM*
O=C(Nc1ccc2oc(-c3cccnc3)nc2c1)c1cc2ccccc2o1	-1%	37%	-20	18µM*	1%	-8%
Cc1cc(SCC(=O)c2ccccc2)n2nc(C)nc2n1	14µM*	0%	0	?	?	7.1µM*
O=C(COC(=O)COc1ccccc1F)Nc1ccc2c(c1)OCO2	.	6%	-3	9%	-1%	.
SMILES	RORg inh	BRCA1 expr up	Giardia kill	ELG1 repair inh	p53 reactivation	VP16 counter
Cc1ccc(Cl)cc1N1CCN(C(=O)c2cc3c(=O)oc4ccccc4c3s2)CC1	.	26%	.	.	.	.
Brc1ccc(OCc2nc(-c3ccccn3)n[nH]2)cc1	14µM*	-39%	-10	-26%	?	?
S=C1NC2(CCCCCC2)N=C1c1ccccc1	2µM*	0%	-13	-13%	2%	?
COc1cc(NC(=O)c2ccccn2)cc(OC)c1OC	-5%	-21%	-9	?	1%	-11%
O=S(=O)(NCCc1ccccc1)c1ccccc1Br	17%	.	1	.	.	-13%
Cc1ccccc1NC(=S)N(CCN1CCOCC1)Cc1ccccc1F	14µM*	0%	-8	-2%	0%	-25%
O=c1c2ccccc2nnn1CSc1nc2ccccc2c(=O)n1CCCO	10µM*	-1%	-14	2%	-3%	-12%
COc1cc(-c2noc(-c3ccccc3C(=O)NCc3ccco3)n2)cc(OC)c1OC	35%	-28%	5	4.6µM*	-13%	6%
CCOC(=O)c1cnc(SCCc2ccccc2)nc1N	-12%	?	-22	?	?	-1%
CCn1cc(/C=C(\NC(=O)c2ccc(C)cc2)C(=O)NCCCn2ccnc2)c2ccccc21	.	3%	.	.	.	.
COC(=O)[C@]12CCCCC=C1N(CCC1=CCCCC1)C(=O)[C@H](CC(=O)NCCC(C)C)C2	.	-38%	.	.	.	.
COc1ccc(OC)c(S(=O)(=O)NNC(=S)Nc2ccc3c(c2)OCO3)c1	10µM*	31%	9	7%	-5%	?
Cc1ccc(C(=O)NC(=S)NCC2CCCO2)cc1 (configuration not stated)	16µM*	10µM*	-3	?	26%	-21%
Cc1ccc(NC(=O)c2nc(S(=O)(=O)Cc3ccccc3F)ncc2Cl)cc1	.	-23%	.	.	.	.
O=C/C(=C\Nc1ccc(Cl)cn1)c1nc2cc(Cl)ccc2o1	?	-50%	0	.	.	-3%
COc1ccc2cc3cc(C(=O)NCc4ccco4)oc3nc2c1	11%	3%	-11	7%	4%	-16%
CCOC(=O)c1sc(=NC(=O)CCSc2ccccc2)n(C)c1C	22%	10µM*	7	?	18%	6%
COC(=O)c1ccc(COc2cccc3c2CCN(Cc2cccc(C)c2)C3=O)o1	225%	-25%	-2	?	18%	?
COc1ccccc1OCC(=O)N/N=C1\CCCCc2ccccc21	22%	17%	3	?	-1%	10%
CC[C@H](C)[C@H](NC(N)=O)C(=O)Nc1ccc2c(c1)OCO2	21%	0%	10	10%	12%	-10%
CCc1ccc2c(CN(CC)Cc3nc4ccccc4c(=O)[nH]3)cc(=O)oc2c1	8.9µM*	10%	-6	?	?	?

Screens from PubChem BioAssay.
